Screen size: about 48,000 compounds; about 13,000 (27%) showed an effect of 50% or more. Some of the results follow.

This assay relates to Wolbachia pipientis. Briefly: Anti-Wolbachia Cell-Based Screen. It counts as functional. Also noted: scale not given: in the data most compounds retested in dose-response had high values. The note with it: 5 µM.
`CN(Cc1ccc(-n2cccn2)cc1)CC1CCCN1c1cccnn1` (stereo unspecified): the “Percent Effect” value stood at 115.9%.
To `O=C(c1cnccn1)N1C[C@@H]2CC[C@H](C1)N(C(=O)CCc1ccsc1)C2` belongs 0.0629%; to `CCCS(=O)(=O)N1CCC2(CCC(=O)N(CCc3ccccc3)C2)CC1`, 19.11%; to `Cc1nc(N2CCOCC2)nc2c1CCN(c1nccs1)CC2`, 1.797%.
Next, `Cn1cnc2c1CCN(Cc1nc(Cc3ccccc3)no1)C2`: -6.335%; `Cn1cnnc1SCc1cc2c(cc1Br)OCO2`: 98.1%.
To `N#Cc1cnc2ccccc2c1N1CCC(C(=O)O)CC1` belongs 149.3%; to `Cn1ncc(N2CCOC(CCNC(=O)CO)C2)cc1=O` (stereo unspecified), 110.6%.
`CC(C)Oc1ccc(CNC(=O)c2cc(C(N)=O)cs2)cc1F`: the “Percent Effect” value was found to be -0.429%.
With `COCC1CN(Cc2cc(C)on2)Cc2cn(C)nc21` (stereo unspecified), the “Percent Effect” value is reported as 6.327%.
Next, `COCC1CN(C(=O)c2ccc(C)o2)Cc2nccn2C1` (stereo unspecified): -22.35%.
Next, `CCCn1cc(CNCC(c2ccc(C)s2)N2CCOCC2)cn1` (stereo unspecified): 19.75%; `CC(C)n1cnnc1CN(C)CC1CCCNC1` (stereo unspecified): -3.149%; `CN(Cc1ccc(-n2cccn2)cc1)C[C@@H]1CCCN2CCCC[C@H]12`: 18.72%.
Next, `CCCC(=O)N1C[C@@H]2CCN(c3cnccn3)C[C@@H]2C1.O=C(O)C(F)(F)F`: 107.8%.
As to `COc1ncnc(N)c1CNCCc1ccc(-n2cccn2)cc1`, the “Percent Effect” value came out at 93.72%.
To `CC(CCn1cccn1)NCc1n[nH]c2c1CCCCC2` (stereo unspecified) belongs -18.85%.
To `CC(C)Nc1nc2c(cc1C(=O)NCC1CC1)CCNCC2.O=C(O)C(F)(F)F.O=C(O)C(F)(F)F` belongs -11.9%; to `Cc1nc(CN2CCC(NS(C)(=O)=O)CC2)co1`, -13.72%.
To `CCc1ccc(NC(=O)C2CCN(C(=O)COC)CC2)cc1` belongs -3.205%; to `CC(=O)NCc1noc2c1CN(Cc1ccsc1)CC2`, -0.8794%; to `Cc1ncnc(N2CCCN(c3nc4ccccc4s3)CC2)c1C`, -5.721%.
For `CCCN(C)C(=O)c1cc(Br)cc(S(=O)(=O)N2CCOCC2)c1F`, the “Percent Effect” value turned out to be 6.063%.
To `Cc1cnn(CC2CCCN2C(=O)CCc2c(C)nc(C)[nH]c2=O)c1` (stereo unspecified) belongs 112.3%; to `CCn1nc2c(cc1=O)CN(Cc1nc(-c3ccoc3)no1)CC2`, -3.016%.
To `COc1c(CNC2CCc3c(Cl)cccc32)c(C)nn1C.Cl` (stereo unspecified) belongs -6.251%.
Next, `N#Cc1cc(F)ccc1NCc1ccc(Cn2cncn2)cc1`: 1.669%; `Cc1ccccc1C(CNc1ncnc2c1CCNCC2)N(C)C` (stereo unspecified): 105.5%.
Regarding `CCN(C(=O)NCc1ncc(C)c(OC)c1C)C(C)c1cccnc1` (stereo unspecified), the “Percent Effect” value came to -16.66%.
With `CN(CC(N)=O)Cc1ccc(F)cc1Cl`, the “Percent Effect” value was -24.21%.
`CC(C)OCCCNC(=O)CS(=O)(=O)Cc1ccc(Cl)c(Cl)c1`: the “Percent Effect” value came out at -2.776%.
To `N#Cc1nccnc1N1CCC(c2nc(C(F)(F)F)c[nH]2)CC1` belongs -6.885%; to `Cc1nc(CC(C)C)cc(C(=O)N2C[C@@H](N(C)C)[C@H](C(C)C)C2)n1`, -16.81%.
Next, `CC(C)C(O)CCNC(=O)Nc1cc(F)ccc1-n1cccn1` (stereo unspecified): -1.867%.
Next, `Cc1ccc(N2CCCN(C(=O)CCc3nccs3)CC2)nn1`: 105.9%.
Consider `CCC1CN(CC(=O)NC2(C#N)CCCC2)CCN1CCOC` (stereo unspecified), for which the “Percent Effect” value came out at 2.566%.
To `O=C(CCc1nccs1)N1CCN(c2cccnn2)CC1` belongs 5.775%; to `CC(C)(C)n1cc(C(=O)N2CCN(Cc3ccccc3F)CC2)cn1`, -9.517%; to `CC(C)Cn1ncc2cc(C(=O)N(C)CCc3ccccc3)cnc21`, 7.152%.
Turning to `N#Cc1ccc(NCC(=O)Nc2ncn(Cc3cccnc3)n2)cc1`, the “Percent Effect” value is 2.258%.
Consider `O=C(O)C(F)(F)F.O=S(=O)(c1cccs1)N1CC[C@H]2[C@H]1CCN2c1ncccn1`, for which the “Percent Effect” value worked out at -7.709%.
Next, `Cc1ccn(-c2ccccc2NCc2cccnc2C)n1`: -1.379%; `Cc1ccc(C(=O)NC2CCOc3ccccc32)cc1S(C)(=O)=O` (stereo unspecified): 118%; `Cc1cc(CNC(=O)N2CCN(c3ccccc3)CC2)no1`: 0.5807%.
Next, `CCCn1nc(C(=O)N(C)Cc2nnc3n2CCC3)ccc1=O`: -34.52%.
To `O=C(CNC(=O)C1CC1)Nc1c(F)cccc1Oc1ccccc1` belongs -3.554%; to `O=C(Nc1cccc(CN2CCOC2=O)c1)N1CCOCC1`, -4.373%; to `COCCN1C(=O)CO[C@H]2CN(Cc3cccc(OC)c3F)C[C@@H]21`, 149.6%.
Turning to `Cn1c(C(F)(F)F)nn(CCNC(=O)c2ccccn2)c1=O`, the “Percent Effect” value came out at -5.949%.
In the case of `O=C(c1cccs1)N1CCc2ncnc(C3CCOC3)c2CC1` (stereo unspecified), the “Percent Effect” value is recorded as -39.43%.
To `CC(C)Cc1noc(CN(C)c2ncccn2)n1` belongs 119.3%; to `COC(=O)c1ccc(NC(C)c2ccc3c(c2)NC(=O)CO3)nn1` (stereo unspecified), 109.1%; to `Cc1cc(CN2CCC(CNC(=O)c3ccc4[nH]cnc4c3)C2)[nH]n1` (stereo unspecified), 4.896%.
In the case of `CCN(CC)c1ncnc2c1CCN(CC1CCOCC1)CC2.O=C(O)C(F)(F)F`, the “Percent Effect” value was -1.394%.
Turning to `Cc1cnc2c(S(=O)(=O)NCC3CCS(=O)(=O)C3)cccc2c1` (stereo unspecified), the “Percent Effect” value was -2.686%.
Next, `CC(C)NC1CCc2c(ccc(=O)n2CCN2CCOCC2)C1.O=C(O)C(F)(F)F.O=C(O)C(F)(F)F` (stereo unspecified): 1.575%.
Next, `COc1ccnc(N2CCCN(c3nc(C4CC4)ns3)CC2)n1`: 2.276%; `O=C(O)C(F)(F)F.O=S(=O)(C1CC1)N1CCO[C@H]2[C@H](OCCN3CCCC3)CC[C@@H]21`: -18.3%.
For `CC(C)c1noc(CS(=O)(=O)CC(=O)NCc2ccccc2)n1`, the “Percent Effect” value is reported as -6.671%.
Consider `CSc1ccc(-c2nc(CN3CCCC(CNC(C)=O)C3)c(C)o2)cc1` (stereo unspecified), for which the “Percent Effect” value worked out at 24.94%.
As for `CC(C)Cc1noc(CN(C)C(=O)CCNC(=O)c2ccccc2F)n1`, the “Percent Effect” value was -3.806%.
Consider `CN1C(=O)[C@H](OC(N)=O)[C@@H](C(=O)Nc2ccccc2)C12CCNCC2`, for which the “Percent Effect” value is 104.3%.
Consider `COc1cccc(C2CCCN2Cc2nc3c(cnn3C)c(=O)[nH]2)c1` (stereo unspecified), for which the “Percent Effect” value is -3.209%.
Next, `CC(C(=O)N(C)C)N1CCc2onc(-c3cccc(F)c3)c2C1` (stereo unspecified): -12.34%; `COCCN1CCOCC12CCN(c1ccc(C#N)cc1)CC2.O=C(O)C(F)(F)F`: 1.624%; `CN(CCC#N)C(=O)CN1CCCC1c1cccs1` (stereo unspecified): -24.43%.
On to `COC(C)c1cccc(NCc2cccc(O)c2)c1` (stereo unspecified), for which the “Percent Effect” value came to 1.439%.
To `O=C(NCc1ccc(C(=O)O)o1)c1ccc(F)cc1` belongs 8.231%.
`CC(C)N(C)Cc1cn2c(n1)CN(C(=O)Cc1ccccc1)CC2.O=C(O)C(F)(F)F`: the “Percent Effect” value amounted to 114%.
Next, `COC[C@@H]1CC[C@H]2[C@H](CCN2S(=O)(=O)c2ccc(OC)cc2)O1`: -8.82%; `Cc1nnn2c1COC(CNCc1ccccn1)C2.O=C(O)C(F)(F)F` (stereo unspecified): -4.028%; `Cc1cnn(C2CCN(Cc3ccccc3)C2)c1N` (stereo unspecified): -3.11%.
Next, `O=C(O)C(F)(F)F.O=S(=O)(NCC1OCCc2cn(CC3CCOCC3)nc21)C1CC1` (stereo unspecified): -11.9%; `CCN(Cc1nnnn1C1CC1)c1cc(C)ccc1C`: -3.19%; `COc1ccc(NC(C)C(=O)N2CCCC2)cn1` (stereo unspecified): 2.582%.
To `Cc1ccc(C(=O)NC(C)CN2CCCC2=O)c(=O)[nH]1` (stereo unspecified) belongs -26.01%; to `COc1cccc(OCC(=O)NS(=O)(=O)c2ccc(Br)s2)c1`, 93.04%.
Regarding `Cc1csc(NC(=O)c2cccnc2N2CCOCC2)n1`, the “Percent Effect” value is listed as -18.32%.
To `CC(=O)NCc1ccc(-n2ccnc2C)nc1` belongs 28.24%; to `Cc1cnn(CC2CN(Cc3nc(N)c4ccccc4n3)CCO2)c1` (stereo unspecified), 9.564%.
Next, `CCN(Cc1cccc(Cl)c1)Cc1nc2c(cnn2C)c(=O)[nH]1`: 6.587%; `Cc1nc(CN2C(=O)CCC23CCN(Cc2cccn2C)CC3)cs1.O=C(O)C(F)(F)F.O=C(O)C(F)(F)F`: 110.4%.
For the compound `CCN(C)C[C@@H]1CN(S(=O)(=O)c2cccc(Cl)c2)C[C@@H]1CO`, the “Percent Effect” value is reported as 13.86%.
Next, `CS(=O)(=O)N1CCOC2(CCCC2)C1`: -2.404%.
Next, `COc1ccc2c(c1)C(=O)CC1(CCN(Cc3ccc(F)cc3)CC1)O2`: 107.4%.
Next, `COc1ncccc1NC(=O)NCC(O)c1ccc(F)cc1F` (stereo unspecified): 0.8108%; `CC(C)n1ccnc1C1CCN(Cc2ccc(Cl)s2)CC1`: -8.213%; `CN1N=C(C(=O)N2CCN(c3ncccn3)CC2)CCC1=O`: 16.67%.
As for `c1ccc(-c2ncc(CN3CCCCC3CCn3cccn3)cn2)nc1` (stereo unspecified), the “Percent Effect” value is on record as -35.25%.
To `OC(COCc1ccccc1Cl)CN1CC(n2cccn2)C1` (stereo unspecified) belongs -11.39%; to `Cc1ncsc1C(=O)NCCN1CCCCCC1=O`, 95.46%; to `Cn1nc(CNC(=O)c2ccc(OC(F)(F)F)cc2)c2c1CCOC2`, 101.2%.
To `COCCNc1nc(-c2ccc(S(=O)(=O)N3CCCCC3)cc2)cs1` belongs 16.68%.
With `Cc1ccc(NCCCNC(=O)NCc2c(C)cc(C)[nH]c2=O)nc1`, the “Percent Effect” value is on record as 7.392%.
Next, `C=C(C)CN(CC)C(=O)c1cc(F)ccc1N1CCN(C)CC1`: 106.7%; `Cc1nc(C)n(CC2CCCN(CCc3ccncc3)C2)n1` (stereo unspecified): -0.4528%.
Next, `Cc1ccc(CN2CC(C(=O)NCC3CC3)C3(CCOCC3)C2)s1.O=C(O)C(F)(F)F` (stereo unspecified): 9.43%; `Cc1ccc(C(=O)N2CCc3c(COCC4CC4)cncc3C2)o1`: -16.58%.
To `CC[C@@H]1N(Cc2ccc(F)cc2)CCC[C@]12CCC(=O)N2CCOC.O=C(O)C(F)(F)F` belongs 105%.
Turning to `CC(C)Cc1noc(CN(C)c2cc(N(C)C)ncn2)n1`, the “Percent Effect” value came to 110.5%.
To `CC(C)NC(=O)C1CCN(Cn2ccc(-c3ccc(F)cc3)n2)CC1` belongs 3.574%.
To `Cc1cn(CC(=O)NC2CCN(S(C)(=O)=O)CC2)c2ccccc12` belongs -0.9919%; to `O=C(C1SCCc2sccc21)N1CCCCC1` (stereo unspecified), 1.977%.
Next, `CCN1C(=O)C2(CCOCC2)c2cc(NC(=O)c3csnn3)ccc21`: 5.242%.
`Cc1ccc(C(=O)N2CCOC(c3ncc(CN(C)C)[nH]3)C2)cc1F` (stereo unspecified): the “Percent Effect” value is 86.38%.
Turning to `CC1=C(C(=O)N(C)Cc2n[nH]c3c2CCCCC3)C(C)NC(=O)N1` (stereo unspecified), the “Percent Effect” value was determined as 97.58%.

(Values after ChEMBL document CHEMBL3988442, “University of Dundee, Small-Polar-MMV Screening Library” (2021).)
